Screening results deposited in PubChem by several laboratories.
AHR act: AHR activators, primary screen, cell-based, luminescence, luciferase reporter, human; Aryl hydrocarbon receptor (Homo sapiens), P35869; activation, % at 5 µM; AID 2796, 2010; 2.5% of 320,000 active; AHR-responsive luciferase reporter cells; in the data active = activation above about 47%;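 note: 0% = vehicle wells and 100% = reference agonist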
Target sequence (P35869 whole entry, looked up): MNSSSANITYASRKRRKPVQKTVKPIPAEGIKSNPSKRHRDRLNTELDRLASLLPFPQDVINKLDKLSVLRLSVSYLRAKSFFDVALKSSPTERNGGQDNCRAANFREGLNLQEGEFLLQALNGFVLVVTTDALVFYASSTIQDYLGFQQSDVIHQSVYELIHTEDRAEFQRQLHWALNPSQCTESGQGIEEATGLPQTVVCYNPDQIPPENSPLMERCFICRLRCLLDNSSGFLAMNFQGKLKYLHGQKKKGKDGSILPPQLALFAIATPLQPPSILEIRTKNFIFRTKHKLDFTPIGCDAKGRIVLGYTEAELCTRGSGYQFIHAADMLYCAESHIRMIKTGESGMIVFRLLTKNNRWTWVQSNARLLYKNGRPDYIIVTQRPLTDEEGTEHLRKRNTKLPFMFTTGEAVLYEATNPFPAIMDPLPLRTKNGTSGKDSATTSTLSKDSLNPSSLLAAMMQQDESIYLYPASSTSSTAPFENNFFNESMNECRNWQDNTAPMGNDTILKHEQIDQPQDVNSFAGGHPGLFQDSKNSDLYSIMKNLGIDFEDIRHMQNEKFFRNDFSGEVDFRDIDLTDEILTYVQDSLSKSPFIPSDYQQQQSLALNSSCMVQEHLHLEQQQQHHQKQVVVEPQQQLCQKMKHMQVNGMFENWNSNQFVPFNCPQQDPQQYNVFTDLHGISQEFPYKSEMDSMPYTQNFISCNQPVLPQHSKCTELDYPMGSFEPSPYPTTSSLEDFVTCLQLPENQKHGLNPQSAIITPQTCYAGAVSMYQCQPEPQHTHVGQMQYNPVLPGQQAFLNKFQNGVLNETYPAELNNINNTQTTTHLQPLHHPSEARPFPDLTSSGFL
APOBEC3A inh: APOBEC3A ssDNA deaminase inhibitors, primary screen, selectivity assay for APOBEC3G inhibitor project, biochemical, FAM/TAMRA oligo cleavage fluorescence; DNA dC->dU-editing enzyme APOBEC-3A (Homo sapiens), P31941; recombinant A3A, FAM/TAMRA ssDNA deamination fluorescence; inhibition, % at 20 µM; 0.41% of 330,000 active; AID 493011, 2011;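 active = at least 40% inhibition at 20 µM here, with at most 30% in a related deaminase screen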;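 note: plate controls were A3A with DMSO for no effect and wells lacking A3A enzyme for full effect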
NTR1 ag: agonists of human NTR1, primary screen, imaging, U2OS cells, beta-arrestin-GFP, high content; Neurotensin receptor type 1 (Homo sapiens), P30989; NTR1-U2OS beta-arrestin-GFP spot imaging, agonist mode; activation, % at 20 µM; 0.17% of 330,000 active; AID 493036, 2011;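 active = activation at or above 40% of the spot to cytoplasm intensity ratio, with at least 20 cells analyzed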;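 note: 0% = DMSO without peptide and 100% = 100 nM NTR1 peptide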
A3G deaminase: APOBEC3G DNA deaminase inhibitors, primary screen, biochemical, fluorescence, single-stranded DNA substrate, uHTS | recombinant A3G, ssDNA deamination FAM/TAMRA fluorescence | 0.28% of 330,000 active | inhibition, % at 20 µM;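 active = inhibition of at least 40% at 20 µM, with no more than 30% in the related APOBEC3A deaminase screen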;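 note: plate controls were DMSO wells with A3G for no effect and wells lacking A3G enzyme for full effect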
The depositor's hits bear a star. Only some compounds are listed: those with a hit (about 3.2% of all), similar ones and a draw of the others.

SMILES	AHR act	APOBEC3A inh	NTR1 ag	A3G deaminase
Cc1ccc2nc(SCC(=O)Nc3ccc4c(c3)OCCO4)[nH]c2c1	22	-3	0	-5
CC(C)S(=O)(=O)c1cnc(-c2cccnc2)nc1N	0	1	0	9
Cc1cccc(S(=O)(=O)N/N=c2\sc3ccccc3n2C)c1	66*	-2	0	-7
C/C(=N/NC(=O)c1ccc(Cl)s1)c1ccc(NC(=O)COc2ccc(Cl)cc2)cc1	55*	-14	0	-11
COc1ccccc1CNC(=O)[C@@H](NC(=O)C1CCN(C(=O)[C@@H]2CCCN2)CC1)C(C)C	0	-2	-1	-2
O=S(=O)(Nc1ccc(-c2nc3cccnc3s2)cc1)c1ccccc1F	56*	-3	1	0
Cc1csc2ncc(C(=O)Nc3ccccc3F)c(=O)n12	60*	4	0	-4
NNC(=O)c1ccc(COc2ccc3ccccc3c2)o1	80*	-5	1	-7
Cc1ccc(-c2nc3ccccc3[nH]2)s1	55*	3	-1	2
CN(C)S(=O)(=O)c1cc(NC(=O)[C@H](Cc2ccccc2)N2C(=O)c3ccccc3C2=O)ccc1Cl	71*	1	1	2
O=C(NCCCn1ccnc1)c1cc([N+](=O)[O-])cc([N+](=O)[O-])c1	48*	4	4	0
CN(C)/N=C/c1ccc([N+](=O)[O-])cc1[N+](=O)[O-]	59*	6	1	7
Cc1ccccc1C(=O)O/N=C(\N)c1cccc([N+](=O)[O-])c1	94*	2	0	-3
O=S(=O)(Nc1ncnc2sc3c(c12)CCC3)c1ccc2ccccc2c1	3	-14	4	-4
CN(C)c1ccc(/C=C/c2ccc3ccccc3[n+]2C)cc1	-5	27	4	21
Nc1cc(=O)[nH]c(SCC(=O)Nc2cccc(Cl)c2Cl)n1	0	-4	2	-11
Cc1ccc(NC(=O)Nc2cc(S(C)(=O)=O)ccc2Cl)cc1	47*	-5	-2	1
Cc1[nH]n(-c2ccccc2)c(=O)c1N=Nc1ccc(C(=O)O)cc1	16	8	0	-5
O=C1CC(c2ccc(S(=O)(=O)NCc3ccncc3)cc2)CN1 (stereo not drawn)	78*	1	-4	6
Cc1cc(=O)oc2c(C(=O)/C=C/c3ccccc3)c(O)ccc12	25	-1	0	-8
COc1ccc(CC(=O)NNC(=O)c2cnccn2)cc1	0	1	-2	-3
CC(C)c1ccccc1NC(=O)C1CC(=O)N(C2CCCC2)C1 (stereo not drawn)	-2	-1	1	-6
CCC(=O)Nc1cc(=O)[nH]c2nc(-c3ccc(Cl)cc3)nn12	74*	5	-1	-1
S=C(c1ccc(-c2cccc(Cl)c2)o1)N1CCCCC1	13	-10	0	-6
OCc1c[nH]c2ccccc12	53*	1	3	-6
SMILES	AHR act	APOBEC3A inh	NTR1 ag	A3G deaminase
CC(OC(=O)c1cccnc1SCc1cc(=O)n2ccccc2n1)c1ccccn1 (stereo not drawn)	73*	7	0	-1
CCOc1ccc(Nc2cc(C)nc3c(C)cccc23)cc1	36	-5	7	-5
Fc1ccc2cc(-c3ccccc3F)ncc2c1	76*	-4	1	-10
COc1ccc2c(C)cc(SCC(=O)NC3CCCC3)nc2c1	17	-4	0	-9
COc1ccc(OC)c(S(=O)(=O)N2CCCC(C(=O)N3CCCCCC3)C2)c1 (stereo not drawn)	1	-2	1	-7
O=C(Cc1ccsc1)Nc1ccccc1F	0	1	0	-4
O=C(O)c1cccc2c1C(=O)c1ccccc1C2=O	1	3	1	1
O=C(Nc1cccnc1)/C(N=Nc1cccnc1)=C(\O)c1ccccc1	61*	-2	2	-3
O=C(CC1OC(=O)c2ccccc21)Nc1cc(S(=O)(=O)N2CCOCC2)ccc1OCC(F)(F)F (stereo not drawn)	-1	8	0	-4
CSc1nncn1/N=C/c1ccc([N+](=O)[O-])cc1	0	3	0	10
COc1ccc2c(C)cc(SCC(=O)c3ccc4c(c3)OCO4)nc2c1	65*	12	8	1
Cc1ccccc1Nc1nc(NCc2ccco2)c2ccccc2n1	17	7	12	0
Cc1nc(NC(=O)CSc2nnnn2Cc2ccccc2)sc1C	65*	0	-2	-2
OCCC1CN(Cc2cccn2-c2cccnc2)CCN1C1CCCC1 (stereo not drawn)	2	2	0	-4
CC(=O)N(CCc1cccc(C)c1)Cc1cc2cc(C)ccc2[nH]c1=O	49*	-1	2	-3
COc1ccc(C(CNC(=O)C(C)Oc2ccc(Br)cc2)N2CCCCC2)cc1 (stereo not drawn)	1	-3	-1	-4
Cc1c(C)n(CCc2ccccc2)c2ncnc(NN)c12	19	-6	1	-6
CC(C)(C)c1ccc(Cn2nc(CC(=O)O)c3ccccc3c2=O)cc1	5	-1	0	-6
COc1ccc(S(=O)(=O)N2CCOC2CNC(=O)C(=O)NCc2ccc3c(c2)OCO3)cc1 (stereo not drawn)	2	-2	0	-6
Cn1c(=O)c(C(=O)N2CCc3ccccc32)cc2cccnc21	4	-1	1	-3
O=C(Nc1ccc(Cl)c(NC(=O)c2cccs2)c1)c1ccco1	75*	2	1	1
COc1cccc(Nc2nc(-c3sc(NC(=O)CC(C)C)nc3C)cs2)c1	51*	-1	0	-9
Cc1cc(-c2nc3cccnc3s2)ccc1NS(=O)(=O)c1cccs1	70*	3	1	0
Cc1nc(Nc2ccccc2)c2oc3ccc(Cl)cc3c2n1	51*	-3	2	-9
Cc1nc(-c2ccncc2)sc1C(=O)Nc1ccc(Cl)cc1	65*	-1	1	-3
COc1ccc(-c2nn(-c3ccccc3)cc2/C=N/NS(=O)(=O)c2ccccc2)cc1	50*	0	2	-1
O=C(COc1cccc2c1CCNC2=O)Nc1cccc(F)c1	49*	-4	0	-6
CC(C)Oc1ccc(-c2cc(=O)[nH]c(=O)[nH]2)cc1	69*	0	-1	-5
COc1ccc(-c2[nH]ncc2CN2CCCC(C(=O)c3cccc(OC)c3)C2)cc1 (stereo not drawn)	73*	0	1	-5
